Source: ChEMBL document CHEMBL1201862, “PubChem BioAssay data set” (2004)
The campaign covered roughly 57,000 sequences. About 3,200 (5.6%) were called active. Rule as the data show it: active = GI50 up to about 1.1 µM and inactive = higher. The list is a sample of the results. Measured potencies and affinities stand elsewhere.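 Following 48 hours of exposure in 96-well plates, responses at five concentrations were used to interpolate endpoints linearly. At the GI50, growth is halved.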

The substances below were run on SF-268 (assay: NCI tumour cell line growth inhibition, 48 h).
Work on “[Bis(aminomethyl)ethylmethylsilane]tetrachloroplatinum(IV), CHEMBL2146192” yielded a GI50 of 2.43 µM. “[Bis(aminomethyl)tetramethylenesilane]tetrachloropaltinum(IV), CHEMBL2146189” showed a GI50 of 3.52 µM. With “[Bis(aminomethyl)dimethylsilane]tetrachloroplatinum(IV), CHEMBL2146190” the GI50 was 2.74 µM. Work on “[Bis(aminomethyl)diethylsilane]tetrachloroplatinum(IV), CHEMBL2146203” yielded a GI50 of 1.57 µM. “[Bis(aminomethyl)tetramethylenesilane]dichloropaltinum(II), CHEMBL2146205” gave a GI50 of 21.8 µM. Work on “[Bis(aminomethyl)dimethylsilane]dichloroplatinum (II), CHEMBL2146201” yielded a GI50 of 8.81 µM. Work on “cis-Bis[[(trimethylsilyl)methyl]amino]tetrachloroplatinum(IV), CHEMBL2146191” yielded a GI50 of 13.6 µM. Work on “mu-(1,7-nanodiamine-N,N')bis-(cis-aminedichloroplatimum (II)), CHEMBL2146215” yielded a GI50 of 8.97 µM. In the case of CISPLATIN, CHEMBL11359, the GI50 is reported as 0.745 µM. Work on “[Bis(aminomethyl)pentamethylenesilane]dichloropaltinum(II), CHEMBL2146202” yielded a GI50 of 3.46 µM. With “[Bis(aminomethyl)pentamethylenesilane]tetrachloropaltinum(IV), CHEMBL2146204” the GI50 was 3.59 µM.
